Results as given in PubChem BioAssay AID624453 (National Center for Advancing Translational Sciences (NCATS), 2012).

Molecular target: D(2) dopamine receptor (Homo sapiens) (UniProt P14416)
Assay: HTS Assay for Allosteric Antagonists of the Human D2 Dopamine Receptor: Hit Validation in primary assay
Settings: HEK293 TREx D2, calcium flux, dopamine EC80 antagonism; series mostly up to 41.8 µM; activity change, negative = inhibition: at the top concentration; active = well fitted curve in the direction sought with a large enough effect; inactive = no such curve, though single readings can be large or run the other way
Source text: Dopamine receptors (DARs) are involved in the etiology and/or therapy of a number of neuropsychiatric and endocrine disorders. For instance, all receptor-based antiparkinsonian drugs work via stimulating the D2 DAR subtype whereas all FDA-approved antipsychotic agents are antagonists of this receptor. […] There are three different types of allosteric modulators that we are seeking, two of which will stimulate or augment receptor signaling, allosteric agonists and potentiators, while the third, allosteric antagonists, will attenuate receptor signaling. The present primary screening assay measures compound antagonism after an EC80 addition of dopamine by tracking calcium flux in a […], inducible Hek293 Trex D2 cell line. NIH Chemical Genomics Center [NCGC] NIH Molecular Libraries Probe Centers Network [MLPCN] MLPCN Grant: NS064831 Assay Submitter (PI): David Sibley
Freshly passaged cells are plated in 1536 well black, clear bottom plates at a density of 4000 cells/well in 3 ul of complete media containing 1x tetracycline inducer. After an overnight incubation at 30 C in 5% CO2, cells are loaded with 2 ul of the no wash Calcium Assay Kit (ABD Bioquest) and incubated at room temperature for 30 to 90 minutes before it's read.

Chain of D(2) dopamine receptor (Homo sapiens) (P14416 whole entry, looked up): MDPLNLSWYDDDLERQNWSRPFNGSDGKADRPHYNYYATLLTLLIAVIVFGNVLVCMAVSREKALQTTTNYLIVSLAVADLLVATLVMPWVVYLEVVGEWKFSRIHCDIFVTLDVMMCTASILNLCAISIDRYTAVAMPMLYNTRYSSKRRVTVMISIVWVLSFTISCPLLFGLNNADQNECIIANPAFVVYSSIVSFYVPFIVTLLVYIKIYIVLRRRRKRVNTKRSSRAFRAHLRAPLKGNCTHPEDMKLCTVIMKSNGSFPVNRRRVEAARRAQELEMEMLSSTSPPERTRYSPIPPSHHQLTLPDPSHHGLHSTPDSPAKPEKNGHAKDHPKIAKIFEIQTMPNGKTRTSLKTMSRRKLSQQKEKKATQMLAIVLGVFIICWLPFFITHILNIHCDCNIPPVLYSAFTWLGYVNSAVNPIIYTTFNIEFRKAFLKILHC

Activity change, negative = inhibition, inactive:
CC(C)(C)NCC(O)c1cc(O)cc(O)c1 (configuration not stated) 20.4%
COc1cc(OC)c2ccc(=O)oc2c1 27%
CC1=CC(=O)c2ccccc2C1=O 28%
CCCCCCCCCCCC1=C(O)C(=O)C=C(O)C1=O 42.8%
COc1ccc2cc3[n+](cc2c1OC)CCc1cc2c(cc1-3)OCO2 40.3%
NCC1O[C@@H](OC2C(N)C[C@H](N)[C@@H](O[C@H]3OC(CO)C(O)C(N)C3O)C2O)C(N)C(O)C1O (some centres not stated) 40.9%
COc1ccc(-c2c(O)c3c(OC)c4c(cc3oc2=O)OC(C)(C)C=C4)cc1 34.9%
Cc1cc(C)nc(NS(=O)(=O)c2ccc(N)cc2)n1 15.7%
C[C@]12CCC3c4ccc(OS(=O)(=O)O)cc4CCC3C1CCC2=O (some centres not stated) 28.3%
CCCCNc1ccc(C(=O)OCCN(C)C)cc1 7.23%
NS(=O)(=O)c1cc(C2(O)NC(=O)c3ccccc32)ccc1Cl (configuration not stated) 27.7%
CC(CCC(=O)O)C1CCC2C3CC[C@H]4CC(O)CC[C@@]4(C)C3CC[C@@]12C (some centres not stated) 2.2%
O=C(OCc1ccccc1)c1ccccc1 18.9%
CC1OC(OC2C(CO)OC(OC3C(CO)OC(O)C(O)C3O)C(O)C2O)C(O)C(O)C1NC1C=C(CO)C(O)C(O)C1O (configuration not stated) -16.7%
CC(=O)OC1CC2C(C)(C)C(O)CC(O)[C@@]2(C)C2CC[C@@]3(C)C(=CC(=O)OC3c3ccoc3)[C@]12C (some centres not stated) 15.4%
CC(C)c1c(O)ccc2c1CCC1[C@@](C)(C=O)CCC[C@@]21C (some centres not stated) 35.8%
O=C(O)c1cc(=O)c2ccccc2[nH]1 -4.72%
